Test results as given in PubChem BioAssay (NCI).
Values joined by “and” are separate entries in the source; they are usually repeats but may differ in a detail not shown here. Identical values can stand only once. About 83,000 compounds went through this panel and 20% of them were active in at least one assay; those are over-represented in the sample as a whole.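 Results are percent growth after 48 hours of single-concentration exposure. 100 means growth as in untreated cells, lower positive values show inhibition; negative values down to -100 show cell death.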 Active and inactive are the calls of the source. How the source made its calls: active means growth percent below 10; inactive means the rest.

Tests used:
Assay in all cases: NCI-60 one-dose screen, 48 h (100 = growth as untreated, 0 = no growth, -100 = all killed)
Settings in all cases: 10 µM unless noted
NCI-H23 lung = system: NCI-H23 lung
NCI-H226 lung = system: NCI-H226 lung
NCI-H322M lung = system: NCI-H322M lung
HOP-62 NSCLC = system: HOP-62 NSCLC
NCI-H460 lung = system: NCI-H460 lung
HOP-92 NSCLC = system: HOP-92 NSCLC
NCI-H522 lung = system: NCI-H522 lung
A549/ATCC NSCLC = system: A549/ATCC NSCLC
786-0 renal = system: 786-0 renal
COLO 205 colon = system: COLO 205 colon

Measured: growth

COc1ccc(CCO)cc1
inactive: NCI-H23 lung 110% | NCI-H226 lung 92.8% | NCI-H322M lung 99% | HOP-62 NSCLC 96.2% | NCI-H460 lung 108% | HOP-92 NSCLC 86.4% | NCI-H522 lung 88.6% | A549/ATCC NSCLC 92.9% | 786-0 renal 99.3% | COLO 205 colon 96.3%

CC(NC(=O)CCl)c1ccccc1 (stereo not given)
inactive: NCI-H23 lung 99.9% | NCI-H226 lung 96.3% | NCI-H322M lung 106% | HOP-62 NSCLC 107% | NCI-H460 lung 99.7% | HOP-92 NSCLC 89% | NCI-H522 lung 98% | A549/ATCC NSCLC 104% | 786-0 renal 104% | COLO 205 colon 104%

CS(=O)(=O)c1nsc(N)n1
inactive: NCI-H23 lung 94.7% | NCI-H226 lung 99.2% | NCI-H322M lung 98.4% | HOP-62 NSCLC 89.5% | NCI-H460 lung 106% | HOP-92 NSCLC 111% | NCI-H522 lung 91.1% | A549/ATCC NSCLC 87.7% | 786-0 renal 106% | COLO 205 colon 103%

O=[N+]([O-])c1ccc(NC2CCCCC2)nc1
inactive: NCI-H23 lung 93.2% and 96.9% | NCI-H226 lung 113% and 92.4% | NCI-H322M lung 117% and 105% | HOP-62 NSCLC 94.8% and 101% | NCI-H460 lung 108% and 105% | HOP-92 NSCLC 114% and 81.8% | NCI-H522 lung 95.1% and 92.1% | A549/ATCC NSCLC 101% and 98.5% | 786-0 renal 103% | COLO 205 colon 108% and 102%

O=C1CCC(=O)N1CC1CC2CCC1C2 (stereo not given)
inactive: NCI-H23 lung 92.7% and 102% | NCI-H226 lung 95.9% and 92.2% | NCI-H322M lung 104% and 80.5% | HOP-62 NSCLC 96.2% and 86.7% | NCI-H460 lung 107% and 102% | HOP-92 NSCLC 99.9% and 101% | NCI-H522 lung 91.8% and 95.2% | A549/ATCC NSCLC 111% and 99.1% | 786-0 renal 98.5% and 97.6% | COLO 205 colon 117% and 92.5%

CCCCCCC(C)CC1=C(O)c2ccccc2C(=O)C1=O (stereo not given)
inactive: NCI-H23 lung 42.2% | NCI-H226 lung 37.3% | NCI-H322M lung 51.7% | HOP-62 NSCLC 59.3% | NCI-H460 lung 14.3% | HOP-92 NSCLC 67% | NCI-H522 lung 56.2% | A549/ATCC NSCLC 36% | 786-0 renal 27.1% | COLO 205 colon 80.2%

OCCCc1ccccc1
inactive: NCI-H23 lung 107% | NCI-H226 lung 99% | NCI-H322M lung 76.2% | HOP-62 NSCLC 101% | NCI-H460 lung 112% | HOP-92 NSCLC 94.7% | NCI-H522 lung 110% | A549/ATCC NSCLC 99.8% | 786-0 renal 110% | COLO 205 colon 94.1%

Clc1ccc2sc(-c3ccccc3)nc2c1
inactive: NCI-H23 lung 101% | NCI-H226 lung 82.2% | NCI-H322M lung 102% | HOP-62 NSCLC 74.5% | NCI-H460 lung 80% | HOP-92 NSCLC 105% | NCI-H522 lung 82.5% | A549/ATCC NSCLC 71.4% | 786-0 renal 108% | COLO 205 colon 115%

CC1=CC(=O)c2cccc(NC3=NCCO3)c21
inactive: NCI-H23 lung 100% | NCI-H226 lung 94.2% | NCI-H322M lung 99.4% | HOP-62 NSCLC 84.9% | NCI-H460 lung 107% | HOP-92 NSCLC 77.6% | NCI-H522 lung 87.8% | A549/ATCC NSCLC 92.3% | 786-0 renal 91.9% | COLO 205 colon 102%

O=C(O)c1c2c(nc3ccccc13)Cc1ccccc1-2
inactive: NCI-H23 lung 96.7% and 95.7% | NCI-H226 lung 115% and 95% | NCI-H322M lung 119% and 87.4% | HOP-62 NSCLC 118% and 88.9% | NCI-H460 lung 105% and 102% | HOP-92 NSCLC 92.3% and 96.5% | NCI-H522 lung 113% and 104% | A549/ATCC NSCLC 97.9% and 107% | 786-0 renal 108% and 101% | COLO 205 colon 109% and 107%

Cc1nc(Nc2ccc(Cl)cc2)c2cnn(-c3ccccc3)c2n1
inactive: NCI-H23 lung 97.3% | NCI-H226 lung 96.6% | NCI-H322M lung 104% | HOP-62 NSCLC 108% | NCI-H460 lung 103% | HOP-92 NSCLC 95.4% | NCI-H522 lung 105% | A549/ATCC NSCLC 110% | 786-0 renal 103% | COLO 205 colon 102%

O=c1[nH]c(=O)c2[nH]c(=O)[nH]c2[nH]1
inactive: NCI-H23 lung 92.8% | NCI-H226 lung 93.2% | NCI-H322M lung 101% | HOP-62 NSCLC 105% | NCI-H460 lung 104% | HOP-92 NSCLC 89.9% | NCI-H522 lung 112% | A549/ATCC NSCLC 104% | 786-0 renal 94.2% | COLO 205 colon 105%

CCOC(=O)c1csc(N)n1
inactive: NCI-H23 lung 105% and 102% | NCI-H226 lung 102% and 105% | NCI-H322M lung 87.1% and 101% | HOP-62 NSCLC 103% and 96.9% | NCI-H460 lung 105% | HOP-92 NSCLC 96% and 95.7% | NCI-H522 lung 88.7% | A549/ATCC NSCLC 81.5% and 93.8% | 786-0 renal 101% and 100% | COLO 205 colon 129% and 108%

CCN(CC)C(CC(=O)c1ccccc1)C(=O)c1ccccc1 (stereo not given)
inactive: NCI-H23 lung 102% | NCI-H226 lung 95% | NCI-H322M lung 107% | HOP-62 NSCLC 116% | NCI-H460 lung 106% | HOP-92 NSCLC 93.4% | NCI-H522 lung 71.7% | A549/ATCC NSCLC 102% | 786-0 renal 93.5% | COLO 205 colon 77.8%

CCN(C)c1ccccc1
inactive: NCI-H23 lung 102% | NCI-H226 lung 95.7% | NCI-H322M lung 111% | HOP-62 NSCLC 108% | NCI-H460 lung 108% | HOP-92 NSCLC 101% | NCI-H522 lung 99.5% | A549/ATCC NSCLC 105% | 786-0 renal 97% | COLO 205 colon 95.7%

COC(=O)CCOc1ccccc1
inactive: NCI-H23 lung 85.4% | NCI-H226 lung 105% | NCI-H322M lung 103% | HOP-62 NSCLC 101% | NCI-H460 lung 101% | HOP-92 NSCLC 86.2% | NCI-H522 lung 87.9% | A549/ATCC NSCLC 85% | 786-0 renal 95.3% | COLO 205 colon 118%

Cc1cc(NC(=O)NC(=O)c2ccccc2N(C)C)ccc1Oc1ncc(Br)cn1
-22.2% (active) and 15.1% (inactive): NCI-H522 lung
inactive: NCI-H23 lung 19.3% and 24.7% | NCI-H226 lung 55.6% and 66.4% | NCI-H322M lung 44.4% and 66.2% | HOP-62 NSCLC 37.7% | HOP-92 NSCLC 57.5% | A549/ATCC NSCLC 43.9% and 33.7% | 786-0 renal 27.9% and 31.4% | COLO 205 colon 14.2%
8.31% (active) and 10.8% (inactive): NCI-H460 lung

CCOC(=O)c1ccc(N2C(=O)C(Cl)(c3ccccc3)C2c2ccco2)cc1 (stereo not given)
inactive: NCI-H23 lung 70.4% | NCI-H226 lung 81.1% | NCI-H322M lung 83.8% | HOP-62 NSCLC 110% | NCI-H460 lung 84.2% | HOP-92 NSCLC 63.7% | NCI-H522 lung 34.2% | A549/ATCC NSCLC 86.2% | 786-0 renal 80.9% | COLO 205 colon 96.7%

CCC/C(=N/NC(N)=O)c1ccco1
inactive: NCI-H23 lung 99.1% | NCI-H226 lung 96.1% | NCI-H322M lung 96.5% | HOP-62 NSCLC 79.7% | NCI-H460 lung 104% | HOP-92 NSCLC 82.7% | NCI-H522 lung 76.3% | A549/ATCC NSCLC 93.4% | 786-0 renal 89.7% | COLO 205 colon 107%

CCOC(=O)c1ccc(C(=N)N)cc1
inactive: NCI-H23 lung 99% | NCI-H226 lung 106% | NCI-H322M lung 117% | HOP-62 NSCLC 108% | NCI-H460 lung 103% | HOP-92 NSCLC 80.2% | NCI-H522 lung 102% | A549/ATCC NSCLC 107% | 786-0 renal 106% | COLO 205 colon 114%

COc1ccc(-n2[nH]c3c(cnc4ccccc43)c2=O)cc1
inactive: NCI-H23 lung 73.1% and 95.9% | NCI-H226 lung 103% and 95.3% | NCI-H322M lung 93.2% and 101% | HOP-62 NSCLC 100% and 94.5% | NCI-H460 lung 103% and 108% | HOP-92 NSCLC 99.8% and 102% | NCI-H522 lung 89.2% | A549/ATCC NSCLC 92.4% and 102% | 786-0 renal 77.7% and 91.3% | COLO 205 colon 137% and 119%

O=[N+]([O-])c1ccc(N2CCN=N2)cc1
inactive: NCI-H23 lung 99.6% | NCI-H226 lung 96% | NCI-H322M lung 88% | HOP-62 NSCLC 82.9% | NCI-H460 lung 98.9% | HOP-92 NSCLC 89% | NCI-H522 lung 78.8% | A549/ATCC NSCLC 82.2% | 786-0 renal 84.8% | COLO 205 colon 92.7%
